{"source": "PubChem BioAssay AID588499", "about": "(NMMLSC, 2011)", "note": "Screen size: about 360,000 compounds; about 610 (0.17%) were called active. Roughly 2% stayed inconclusive and do not appear here. For the sample, actives were picked, then their nearest neighbours and some compounds at random. Unmarked numbers belong to inactive results. Cut-off read from the data, not from the text of the source: active = inhibition above about 30%; inconclusive = no clear call, values can overlap the other calls; inactive = below that.", "data": [{"tested_on": "Botulinum neurotoxin type A light chain protease (Clostridium botulinum A str. ATCC 3502)", "assay": "BoNT/A light chain protease inhibitors, primary screen, biochemical, flow cytometry, MLPCN library (AID 588499); note: plate controls were buffer without enzyme for full effect and enzyme alone for no effect", "settings": "multiplex microsphere protease substrate cleavage, at 10 µM, hits give high values", "values": [{"smiles": "COc1cc(-c2nnc(Cn3cc(C(F)(F)F)ccc3=O)o2)cc(OC)c1OC", "inhibition": "0.9%"}, {"smiles": "O=C(Nc1ccc2c(c1)[C@@H]1C[C@@H](CC(=O)N3CCCCC3)O[C@@H](CO)[C@@H]1O2)NC1CCCCC1", "inhibition": "0.1%"}, {"smiles": "CN1CCN(C(=O)c2ccc(NC(=O)c3ccc(Br)o3)cc2)CC1", "inhibition": "0.8%"}, {"smiles": "CC(C)c1nc(CNC(=O)CC2C(=O)NCCN2Cc2cccc(F)c2F)cs1", "note": "(stereo not drawn)", "inhibition": "0%"}, {"smiles": "Cc1nc(-c2ccc(F)cc2)c(CC(=O)Nc2cccc(S(=O)(=O)N3CCOCC3)c2)s1", "inhibition": "1.2%"}, {"smiles": "O=c1[nH][nH]c2c1[C@H](c1ccc(Cl)cc1)O[C@H](CCc1ccccc1)C2", "inhibition": "-0.3%"}, {"smiles": "COc1ccc(/C(=N\\O)c2nccc3cc(OC)c(OC)cc23)cc1OC", "inhibition": "-0.2%"}, {"smiles": "Cc1ccc(Cc2c(-c3ccco3)nc3ccc(Cl)cn23)cc1", "inhibition": "4.3%"}, {"smiles": "O=C(c1c(Cl)nc2sccn12)N1CCCc2ccccc21", "inhibition": "0%"}, {"smiles": "C[C@H](CO)N1C[C@H](C)[C@@H](CN(C)C(=O)C2CCCCC2)OCc2cnnn2CCCC1=O", "inhibition": "-0.2%"}, {"smiles": "Cc1cc([N+](=O)[O-])nn1Cc1ccc(F)cc1", "inhibition": "-0.3%"}, {"smiles": "NC(CSC12CC3CC(CC(C3)C1)C2)C(=O)O", "note": "(stereo not drawn)", "inhibition": "1.6%"}, {"smiles": "Cc1cccc(N(CC(=O)Nc2ccc(-c3nc4ccc(C)cc4s3)cc2)S(C)(=O)=O)c1", "inhibition": "-0.9%"}, {"smiles": "Oc1cccc(CCc2ccccn2)c1", "inhibition": "-0.4%"}, {"smiles": "Cc1ccc(NC(=O)COc2ccc(-n3ccnc3)cc2)cc1Cl", "inhibition": "-0.5%"}, {"smiles": "CCN(CC)C(=O)CSC1c2ccccc2C(=O)N1c1ccccc1", "note": "(stereo not drawn)", "inhibition": "-1.6%"}, {"smiles": "N#Cc1ccc(N2Cc3ccccc3/C2=N/C(=O)Nc2ccc(Cl)cc2)cc1", "inhibition": "-0.1%"}, {"smiles": "COc1cc2ccc(C(C)=O)c(O)c2cc1OC", "inhibition": "0%"}, {"smiles": "Cc1ccc(C)c2[nH]c(=O)c(CCNC(=O)c3cccs3)cc12", "inhibition": "-0.5%"}, {"smiles": "CCOC(=O)C1=C(C)NC2=C(C(=O)CC(C)(C)C2)C1c1ccsc1", "note": "(stereo not drawn)", "inhibition": "1.6%"}, {"smiles": "CCOc1ccc(C(C)=O)cc1COC(=O)CNC(=O)c1cccs1", "inhibition": "-0.9%"}, {"smiles": "Fc1cccc(Cc2c(-c3cccc(Cl)c3)nc3ccc(Br)cn23)c1", "inhibition": "9.7%"}, {"smiles": "CCN(C(=O)Cc1c(C(=O)O)n(CC)c2ccccc12)c1ccccc1C", "inhibition": "-3.2%"}, {"smiles": "COC1=NC2=NCCN2C(OC)=N1", "inhibition": "-0.5%"}, {"smiles": "CCc1cccc(CC)c1NC(=S)NCc1ccc2[nH]c(C)cc2c1", "inhibition": "34.3% (active)"}, {"smiles": "Cc1ccc(C(=O)NCC(=O)OCC(=O)Nc2cccc(S(=O)(=O)N3CCCC3)c2)cc1C", "inhibition": "-0.4%"}, {"smiles": "O=C(NCCCn1ccnc1)C(=O)c1cn(CC(=O)N2CCCCCC2)c2ccccc12", "inhibition": "30.5% (active)"}, {"smiles": "Cc1csc(Nc2ccc(Cl)cc2)[n+]1-c1ccc(Cl)cc1", "inhibition": "-2%"}, {"smiles": "COc1ccc(-c2cc3c(c4c2ccn4C)C2CCC3C2)cn1", "note": "(stereo not drawn)", "inhibition": "52.1% (active)"}, {"smiles": "Cc1ccc(CCn2c3c(c4ccccc42)CN(C)CC3)cn1", "inhibition": "1.5%"}, {"smiles": "CCCOc1cccc(C(=O)Nc2ccccc2C(=O)N2CCN(C)CC2)c1", "inhibition": "-2.3%"}, {"smiles": "O=[N+]([O-])c1ccc(NS(=O)(=O)c2ccccc2)c(Cl)c1", "inhibition": "-0.4%"}, {"smiles": "COc1ccc(NC(=O)N2CCCC(C(=O)Nc3ccccc3OC)C2)cc1", "note": "(stereo not drawn)", "inhibition": "-1.6%"}, {"smiles": "Cc1ccc(-c2nc(-c3cccnc3)sc2CC(=O)Nc2ccc(C)c(Cl)c2)cc1", "inhibition": "51.4% (active)"}, {"smiles": "O=C(NCc1ccco1)C(=O)c1cn(CC(=O)N2CCCCCC2)c2ccccc12", "inhibition": "10.2%"}, {"smiles": "CC1(C(=O)Nc2cccc(Oc3ccccc3)c2)CCN1Cc1ccccc1Cl", "note": "(stereo not drawn)", "inhibition": "-0.1%"}, {"smiles": "CC(C(=O)NC1CCS(=O)(=O)C1)N1C(=O)/C(=C/c2ccc(Cl)cc2)SC1=S", "note": "(stereo not drawn)", "inhibition": "2.3%"}, {"smiles": "COc1ccc([C@H]2N[C@]3(CCCN(Cc4ccco4)C3=O)[C@H]3C(=O)N(C)C(=O)[C@@H]23)cc1", "inhibition": "-0.4%"}, {"smiles": "CCN1/C(=C\\c2ccc3ccccc3[n+]2CC)Sc2cc(C)ccc21", "inhibition": "71.1% (active)"}, {"smiles": "Cc1ccc2cc(CCNC(=O)c3c(-c4ccccc4Cl)noc3C)c(=O)[nH]c2c1", "inhibition": "-0.3%"}, {"smiles": "COc1cc(C(=O)NCc2ccc3c(c2)cc(C)n3C)cc(OC)c1OC", "inhibition": "74.1% (active)"}, {"smiles": "COc1ccc(NC(=O)c2cn(CCC#N)nc2-c2ccc([N+](=O)[O-])cc2)cc1", "inhibition": "-1.1%"}, {"smiles": "COc1ccc(C(NC(=O)C2CCN(CCCc3ccccc3)CC2)c2cccs2)cc1", "note": "(stereo not drawn)", "inhibition": "-0.5%"}, {"smiles": "CCOc1ccccc1NC(=O)C1CCCN(C(=O)Nc2ccccc2)C1", "note": "(stereo not drawn)", "inhibition": "0%"}, {"smiles": "CCc1nc2c(OCCOc3ccccc3)cccn2c1N(C)C(=O)c1ccccc1F", "inhibition": "-0.2%"}, {"smiles": "Cc1cc(C)c2c(c1)cc(C)c1nnc(SCC(=O)Nc3cc(C)on3)n12", "inhibition": "-0.7%"}, {"smiles": "Cc1cc(Br)ccc1NC(=O)CCCOc1cc(=O)n(C)c2ccccc12", "inhibition": "0%"}, {"smiles": "CCCn1nnc2sc3c(c2c1=O)CCC(C)C3", "note": "(stereo not drawn)", "inhibition": "0.3%"}, {"smiles": "CCc1nc2c(OCC(=O)C(C)(C)C)cccn2c1N(C)C(=O)c1ccccc1F", "inhibition": "-0.5%"}, {"smiles": "CCCCN(C(=O)COc1ccc(NC(C)=O)cc1)C1CCS(=O)(=O)C1", "note": "(stereo not drawn)", "inhibition": "1.1%"}, {"smiles": "CN1C(=O)/C(=C\\c2ccc(-c3ccccc3)o2)SC1=S", "inhibition": "66.9% (active)"}, {"smiles": "CCCN(C(=O)CSc1nnnn1C)c1c(N)n(Cc2ccccc2)c(=O)[nH]c1=O", "inhibition": "-0.4%"}, {"smiles": "O=c1c2[nH]c3ccc(Cl)cc3c2ncn1Cc1ccccn1", "inhibition": "1%"}, {"smiles": "CC(=O)Nc1ccc(NC(=O)C(C)n2c3ccccc3c3nc(=O)cc(C)n32)cc1", "note": "(stereo not drawn)", "inhibition": "-0.3%"}, {"smiles": "CCOCCCNC(=O)c1cn(CC(C)C)c(=O)c2c1c1ccccc1n2C", "inhibition": "2.4%"}, {"smiles": "Cc1onc(-c2ccccc2Cl)c1C(=O)N(Cc1ccc(N(C)C)cc1)C(C)C", "inhibition": "-3.2%"}, {"smiles": "Nc1nc2c(ncn2[C@@H]2O[C@H](CNCc3ccc(OCCCN4CCOCC4)cc3)[C@@H](O)[C@H]2O)c(=O)[nH]1", "inhibition": "-0.1%"}, {"smiles": "Cn1nc(N)c2ncc(C(Cl)(Cl)Cl)nc21", "inhibition": "0%"}, {"smiles": "O=C(CSc1nncn1-c1cccnc1)N1CCOCC1", "inhibition": "-0.7%"}, {"smiles": "CCC(Cc1ccccc1)NC(=O)C1CCCCC1", "note": "(stereo not drawn)", "inhibition": "0.2%"}, {"smiles": "CCCCNC(=O)C[C@@H]1C[C@@]2(C(=O)OCC)CCC=C2N(Cc2ccco2)C1=O", "inhibition": "0.2%"}, {"smiles": "Nc1ncnc2c1cnn2C1CC(O)C(CO)O1", "note": "(stereo not drawn)", "inhibition": "0.6%"}, {"smiles": "Cc1cccc(-n2c(SCC(N)=O)nc3c(c2=O)C2(CCCCC2)Cc2ccccc2-3)c1", "inhibition": "-0.1%"}, {"smiles": "CCC(C)C(N=C1NS(=O)(=O)c2ccccc21)C(=O)N1CCC(C)CC1", "note": "(stereo not drawn)", "inhibition": "-2.7%"}, {"smiles": "COc1cc(OC)c(-n2cc(-c3ccc(Cl)cc3)[nH]c2=O)cc1Cl", "inhibition": "0.1%"}, {"smiles": "Cc1nn(-c2ccc(F)cc2)c(Cl)c1/C=C(/CCC(=O)O)c1nc2ccccc2s1", "inhibition": "-0.5%"}, {"smiles": "Cc1onc(-c2c(F)cccc2Cl)c1C(=O)OCC(=O)N1C(C)CCCC1C", "note": "(stereo not drawn)", "inhibition": "0.1%"}, {"smiles": "Cc1ccc(SCC2=NNC(=O)C2)cc1", "inhibition": "0.6%"}, {"smiles": "O=C(NCc1ccccc1)C1c2ccccc2OCC(=O)N1C1CC1", "note": "(stereo not drawn)", "inhibition": "0%"}, {"smiles": "COc1ccc(NC(=O)COc2ccc(C(=O)c3ccc(F)cc3)cc2)cc1S(N)(=O)=O", "inhibition": "-1%"}, {"smiles": "COc1ccc(C(=O)NC(=S)N2CCNC(=O)C2CC(=O)OC(C)C)cc1", "note": "(stereo not drawn)", "inhibition": "-0.1%"}, {"smiles": "O=C1[C@@H]2C(c3cccnc3)=NO[C@@H]2C(=O)N1c1ccc(Cl)cc1Cl", "inhibition": "-0.1%"}, {"smiles": "CC1=CC(=C(C#N)c2nc3ccccc3s2)C=C(C)N1c1ccc(F)cc1F", "inhibition": "48.3% (active)"}, {"smiles": "COC(=O)c1ccc(CNC(=O)c2ccc(S(=O)(=O)N3CCCCCC3)cc2)cc1", "inhibition": "0.1%"}, {"smiles": "C[C@H]1COc2cc(N3CCSCC3)ccc2S(=O)(=O)N1", "inhibition": "1.1%"}, {"smiles": "CC(C)C1N=C2c3ccccc3N=C(SCC(=O)c3ccc(O)c(O)c3)N2C1=O", "note": "(stereo not drawn)", "inhibition": "0.1%"}, {"smiles": "COc1cccc(C=CC(=O)C=CC=Cc2ccccc2)c1", "inhibition": "0.9%"}, {"smiles": "Cc1ccc(C(=O)N2CCCc3ccccc32)c(Cl)c1", "inhibition": "-0.5%"}, {"smiles": "CCOCC(=O)NCc1ccc2c(c1)cc(C)n2C", "inhibition": "6%"}, {"smiles": "CC1(C)c2[nH]c3ccccc3c2C[C@H]2C(=O)N(N)CC(=O)N21", "inhibition": "-1.4%"}, {"smiles": "Cc1ccc(C)c(NC(=O)CN(C)C(=O)COc2ccc3ccccc3c2)c1", "inhibition": "-0.4%"}, {"smiles": "O=C(O)c1ccc2c(=O)n3c(nc2c1)/C(=C/c1ccc(OC(F)F)cc1OC(F)F)CC3", "inhibition": "-1.9%"}, {"smiles": "CC1CCCCC12NC(=O)N(CC(=O)Nc1ccc(S(=O)(=O)Nc3ncccn3)cc1)C2=O", "note": "(stereo not drawn)", "inhibition": "-0.7%"}, {"smiles": "CN1CC(c2ccccc2)C2(COc3ccccc3C2=O)C12C(=O)Nc1ccccc12", "note": "(stereo not drawn)", "inhibition": "-0.4%"}, {"smiles": "Oc1c(Cl)cc(Cl)c(Cl)c1Cc1c(O)c(Cl)cc(Cl)c1Cl", "inhibition": "-1%"}, {"smiles": "Cc1cc(N2CCCC2)ccc1NC(=O)COc1ccc(Cl)cc1", "inhibition": "-8.3%"}, {"smiles": "CN1C=CC=C/C1=C1\\SC(=S)N(Cc2ccccc2)C1=O", "inhibition": "-1.8%"}, {"smiles": "COC(=O)C[n+]1cccc2ccccc21", "inhibition": "28.6%"}]}]}
